Compound: Cc1ccc(-c2ccc3c(ccc4sc5c(c43)NC[C@@H](C)NC5=O)n2)cn1
Test: kinase activity remaining relative to vehicle control; higher = less inhibition
Method: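 In vitro radiometric kinase profiling of the MK2 inhibitor PF-3644022 at 0.1, 1 and 10 µM against a panel of kinases (MRC International Centre for Kinase Profiling, Dundee). Read-out is % kinase activity remaining relative to the vehicle control, mean of n=2.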

Chain of UniProt Q9H2X6 (Q9H2X6 whole entry, looked up): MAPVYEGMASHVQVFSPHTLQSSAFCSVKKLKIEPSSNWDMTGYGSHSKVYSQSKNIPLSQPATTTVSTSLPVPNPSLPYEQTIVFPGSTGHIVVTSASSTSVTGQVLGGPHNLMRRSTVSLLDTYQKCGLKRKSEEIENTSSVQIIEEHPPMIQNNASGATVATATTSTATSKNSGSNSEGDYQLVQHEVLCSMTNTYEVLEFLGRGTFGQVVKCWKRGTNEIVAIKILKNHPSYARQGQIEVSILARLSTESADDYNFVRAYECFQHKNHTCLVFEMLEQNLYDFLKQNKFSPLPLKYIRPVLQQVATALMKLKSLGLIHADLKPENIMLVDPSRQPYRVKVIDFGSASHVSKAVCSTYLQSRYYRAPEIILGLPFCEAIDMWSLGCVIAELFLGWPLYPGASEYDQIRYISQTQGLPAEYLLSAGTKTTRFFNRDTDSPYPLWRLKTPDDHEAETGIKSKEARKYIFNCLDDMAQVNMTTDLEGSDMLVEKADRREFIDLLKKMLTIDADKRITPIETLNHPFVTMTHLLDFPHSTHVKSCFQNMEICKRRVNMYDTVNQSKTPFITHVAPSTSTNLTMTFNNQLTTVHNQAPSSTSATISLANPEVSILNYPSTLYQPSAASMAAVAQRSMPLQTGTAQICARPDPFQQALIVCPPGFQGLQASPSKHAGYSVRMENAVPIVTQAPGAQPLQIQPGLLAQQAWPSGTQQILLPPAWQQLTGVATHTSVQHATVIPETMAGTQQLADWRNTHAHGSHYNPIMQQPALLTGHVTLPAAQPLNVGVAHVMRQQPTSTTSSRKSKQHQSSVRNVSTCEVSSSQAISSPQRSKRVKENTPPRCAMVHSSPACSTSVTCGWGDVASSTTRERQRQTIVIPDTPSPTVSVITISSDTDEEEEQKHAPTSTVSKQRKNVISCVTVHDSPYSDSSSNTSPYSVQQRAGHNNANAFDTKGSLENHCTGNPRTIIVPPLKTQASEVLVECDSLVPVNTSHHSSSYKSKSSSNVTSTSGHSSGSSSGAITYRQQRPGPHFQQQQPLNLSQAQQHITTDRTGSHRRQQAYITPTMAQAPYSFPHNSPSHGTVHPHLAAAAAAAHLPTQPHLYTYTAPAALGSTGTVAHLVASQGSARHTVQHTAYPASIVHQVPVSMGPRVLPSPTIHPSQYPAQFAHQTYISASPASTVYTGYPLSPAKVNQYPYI
Chain of UniProt P17948 (P17948 whole entry, looked up): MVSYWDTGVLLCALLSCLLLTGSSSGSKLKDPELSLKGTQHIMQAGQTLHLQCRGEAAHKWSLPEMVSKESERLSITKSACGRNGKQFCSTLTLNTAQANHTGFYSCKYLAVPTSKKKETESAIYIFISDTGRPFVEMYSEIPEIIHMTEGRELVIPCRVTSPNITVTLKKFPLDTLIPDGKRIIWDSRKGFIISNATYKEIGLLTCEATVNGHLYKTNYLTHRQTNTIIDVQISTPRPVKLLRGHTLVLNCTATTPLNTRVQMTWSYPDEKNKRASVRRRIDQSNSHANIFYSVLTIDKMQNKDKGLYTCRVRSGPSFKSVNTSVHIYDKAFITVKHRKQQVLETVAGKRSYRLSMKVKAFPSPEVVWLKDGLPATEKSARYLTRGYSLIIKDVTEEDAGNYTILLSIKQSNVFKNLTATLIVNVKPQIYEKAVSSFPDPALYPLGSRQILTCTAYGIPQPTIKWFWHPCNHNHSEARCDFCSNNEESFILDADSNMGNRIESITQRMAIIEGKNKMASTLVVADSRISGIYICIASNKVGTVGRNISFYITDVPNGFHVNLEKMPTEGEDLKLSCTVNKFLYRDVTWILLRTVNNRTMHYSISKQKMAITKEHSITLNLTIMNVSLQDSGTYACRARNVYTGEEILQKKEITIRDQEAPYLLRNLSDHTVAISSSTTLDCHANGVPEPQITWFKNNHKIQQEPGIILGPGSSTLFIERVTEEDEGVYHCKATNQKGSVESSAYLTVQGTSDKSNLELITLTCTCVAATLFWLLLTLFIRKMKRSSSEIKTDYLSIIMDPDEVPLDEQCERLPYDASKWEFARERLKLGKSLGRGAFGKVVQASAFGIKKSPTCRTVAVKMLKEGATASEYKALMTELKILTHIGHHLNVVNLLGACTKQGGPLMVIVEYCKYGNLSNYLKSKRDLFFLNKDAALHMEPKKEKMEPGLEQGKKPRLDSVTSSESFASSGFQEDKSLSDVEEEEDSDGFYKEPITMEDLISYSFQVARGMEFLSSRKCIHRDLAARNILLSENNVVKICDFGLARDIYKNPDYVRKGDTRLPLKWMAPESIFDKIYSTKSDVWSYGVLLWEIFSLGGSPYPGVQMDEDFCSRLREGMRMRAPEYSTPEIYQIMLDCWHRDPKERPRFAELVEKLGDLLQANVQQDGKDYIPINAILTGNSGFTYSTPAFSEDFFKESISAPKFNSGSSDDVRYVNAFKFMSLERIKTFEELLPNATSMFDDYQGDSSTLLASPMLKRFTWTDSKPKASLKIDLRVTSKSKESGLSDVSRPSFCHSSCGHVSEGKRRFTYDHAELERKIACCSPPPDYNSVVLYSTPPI
Chain of UniProt Q02763 (Q02763 whole entry, looked up): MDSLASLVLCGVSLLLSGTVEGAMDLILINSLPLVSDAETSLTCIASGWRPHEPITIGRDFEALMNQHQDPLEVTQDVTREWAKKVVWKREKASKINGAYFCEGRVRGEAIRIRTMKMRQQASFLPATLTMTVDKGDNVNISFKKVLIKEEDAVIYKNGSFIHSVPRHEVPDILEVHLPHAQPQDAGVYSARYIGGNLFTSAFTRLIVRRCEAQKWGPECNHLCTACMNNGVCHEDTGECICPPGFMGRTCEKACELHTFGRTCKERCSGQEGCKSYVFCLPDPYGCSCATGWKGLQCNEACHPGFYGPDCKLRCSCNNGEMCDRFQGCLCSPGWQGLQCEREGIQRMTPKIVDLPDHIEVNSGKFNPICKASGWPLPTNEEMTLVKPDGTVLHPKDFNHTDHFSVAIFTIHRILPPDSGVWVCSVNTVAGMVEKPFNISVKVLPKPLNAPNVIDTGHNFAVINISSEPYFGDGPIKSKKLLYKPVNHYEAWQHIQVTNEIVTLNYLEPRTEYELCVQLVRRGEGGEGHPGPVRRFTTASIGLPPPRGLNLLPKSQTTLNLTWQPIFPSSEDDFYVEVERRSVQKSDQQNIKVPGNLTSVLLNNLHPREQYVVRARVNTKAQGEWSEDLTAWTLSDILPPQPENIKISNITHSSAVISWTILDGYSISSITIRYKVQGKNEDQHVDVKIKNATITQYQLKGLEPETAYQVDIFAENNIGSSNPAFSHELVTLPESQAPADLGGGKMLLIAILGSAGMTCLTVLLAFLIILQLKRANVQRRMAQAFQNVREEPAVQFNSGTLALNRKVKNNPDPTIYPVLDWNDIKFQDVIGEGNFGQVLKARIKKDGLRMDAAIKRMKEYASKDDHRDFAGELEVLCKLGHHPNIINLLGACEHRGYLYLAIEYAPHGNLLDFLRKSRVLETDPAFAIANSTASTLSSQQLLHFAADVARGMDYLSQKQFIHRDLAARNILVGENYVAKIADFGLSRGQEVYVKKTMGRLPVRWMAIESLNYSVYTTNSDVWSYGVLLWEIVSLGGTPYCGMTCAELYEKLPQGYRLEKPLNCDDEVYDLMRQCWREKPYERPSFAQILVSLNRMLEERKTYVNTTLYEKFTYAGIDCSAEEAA
Chain of UniProt P12931 (P12931 whole entry, looked up): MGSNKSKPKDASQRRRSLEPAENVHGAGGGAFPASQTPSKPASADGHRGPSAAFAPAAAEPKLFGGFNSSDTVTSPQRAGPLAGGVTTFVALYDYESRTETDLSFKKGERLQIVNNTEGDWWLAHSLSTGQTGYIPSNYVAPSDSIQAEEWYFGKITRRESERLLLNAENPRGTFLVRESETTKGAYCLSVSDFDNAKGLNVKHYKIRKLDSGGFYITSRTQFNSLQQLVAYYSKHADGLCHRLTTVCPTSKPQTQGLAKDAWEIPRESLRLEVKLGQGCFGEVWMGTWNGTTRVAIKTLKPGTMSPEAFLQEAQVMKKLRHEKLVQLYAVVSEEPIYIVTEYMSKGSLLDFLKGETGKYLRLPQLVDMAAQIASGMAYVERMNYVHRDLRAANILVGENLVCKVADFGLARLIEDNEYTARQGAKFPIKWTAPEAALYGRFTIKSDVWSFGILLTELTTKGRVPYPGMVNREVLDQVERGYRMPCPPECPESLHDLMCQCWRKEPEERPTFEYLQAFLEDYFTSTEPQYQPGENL
Chain of UniProt Q9NQU5 (Q9NQU5 whole entry, looked up): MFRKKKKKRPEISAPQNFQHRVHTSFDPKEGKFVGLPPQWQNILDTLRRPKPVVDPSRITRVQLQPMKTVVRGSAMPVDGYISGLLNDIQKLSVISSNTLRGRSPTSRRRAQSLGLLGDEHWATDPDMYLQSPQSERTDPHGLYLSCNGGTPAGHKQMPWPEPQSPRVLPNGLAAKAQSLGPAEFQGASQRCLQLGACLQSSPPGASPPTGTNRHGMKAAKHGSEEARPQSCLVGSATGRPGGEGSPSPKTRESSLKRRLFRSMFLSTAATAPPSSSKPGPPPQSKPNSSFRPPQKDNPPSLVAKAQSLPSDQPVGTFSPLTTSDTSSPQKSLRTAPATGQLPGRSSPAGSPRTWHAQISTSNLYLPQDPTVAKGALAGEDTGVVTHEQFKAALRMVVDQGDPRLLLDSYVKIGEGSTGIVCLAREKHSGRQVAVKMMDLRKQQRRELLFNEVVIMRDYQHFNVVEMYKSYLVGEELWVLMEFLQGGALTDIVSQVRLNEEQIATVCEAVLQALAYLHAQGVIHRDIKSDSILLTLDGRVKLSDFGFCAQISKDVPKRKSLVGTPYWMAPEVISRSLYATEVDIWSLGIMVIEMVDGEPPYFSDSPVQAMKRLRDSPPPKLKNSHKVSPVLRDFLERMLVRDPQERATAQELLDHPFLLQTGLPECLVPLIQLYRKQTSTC

Target | kinase activity remaining (inhibitor concentration 0.1 µM) [%] | kinase activity remaining (inhibitor concentration 1 µM) [%] | kinase activity remaining (inhibitor concentration 10 µM) [%]
HIPK2 (UniProt Q9H2X6) | 123 | 113 | 78
PAK6 (UniProt Q9NQU5) | 117 | 106 | 116
TIE2 (UniProt Q02763) | 105 | 86 | 88
ABL (UniProt P00519) | 120 | 113 | 76
PAK5 (UniProt Q9P286) | 108 | 101 | 101
Src (UniProt P12931) | 110 | 116 | 100
IR | 123 | 125 | 133
EPH-B3 | 98 | 88 | 85
HIPK1 (UniProt Q86Z02) | 111 | 104 | 130
ULK2 (UniProt Q8IYT8) | 109 | 121 | 54
CK1 delta | 96 | 96 | 92
VEGFR1 (UniProt P17948) | 112 | 118 | 65
Aurora B | 109 | 99 | 64

From the supplement of paper PMC6378613
